Data: publication PMC5540273 (PLoS ONE, 2017)

Columns and labels:
Details in all cases: concentration: 1 μM, replicates: in singlicate; n = 1
ULK2 = system: ULK2
ULK3 = system: ULK3
VEGFR2 = system: T1, VEGFR2
T1 construct: gene KDR

VPS34 = system: T2, VPS34
T2 construct: gene PIK3C3

VRK2 = system: VRK2
WEE1 = system: WEE1
WEE2 = system: WEE2
WNK1 = system: WNK1
WNK2 = system: WNK2
WNK3 = system: WNK3
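Note: KINOMEscan kinase panel screen.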

Structure (SMILES)	%Inh (ULK2) [%]	%Inh (ULK3) [%]	%Inh (VEGFR2) [%]	%Inh (VPS34) [%]	%Inh (VRK2) [%]	%Inh (WEE1) [%]	%Inh (WEE2) [%]	%Inh (WNK1) [%]	%Inh (WNK2) [%]	%Inh (WNK3) [%]
Cc1cc(N2CCC(NS(=O)(=O)c3ccc(F)cc3)CC2)nc(Nc2cccc(C#N)c2)n1.O=C(O)C(F)(F)F [GSK1653537]	0	4	0	0	0	10	15	6	13	2
NC(=O)c1sc(-n2cnc3ccccc32)cc1OCc1ccccc1F [GSK1024306]	0	9	6	31	7	7	0	3	27	23
FC(F)(F)c1cc(Nc2nccc(-c3c(-c4ccc(Cl)cc4)nn4ncccc34)n2)ccc1Cl [GW829351]	6	0	0	2	56	9	0	0	0	0
CN1CCC(n2cnc(-c3ccc(F)cc3)c2-c2ccnc(NC3CCNCC3)n2)CC1 [SB-229482]	4	19	0	50	18	0	30	21	0	49
Clc1cccc(-c2nc(Nc3ccncc3)c3ccccc3n2)c1 [GW873004]	0	0	0	48	0	0	0	0	0	0
COc1cc2c(Nc3cccc(NC(=O)c4ccccc4)c3)ncnc2cc1OCCCN1CCOCC1 [GSK223810]	0	24	28	0	10	0	40	4	10	0
Clc1cc(Nc2ncnc3cc[nH]c23)ccc1OCc1ccccn1	14	21	6	13	9	0	0	0	1	20
Cl.c1ccc(Cn2ccc3cc(Nc4ncnc5ccccc45)ccc32)cc1 [GW275568]	0	9	16	0	0	12	14	5	18	27
Nc1nc(-c2ccccn2)c(-c2ccnc3ccccc23)s1 [GW548057]	0	13	12	9	62	13	0	15	11	50
COc1ccc(Nc2nccc(N3CCC(NC(=O)c4cccc(NC(C)=O)c4)C3)n2)cc1 (stereo not shown) [GSK1379732]	0	11	0	22	41	5	7	0	11	0
N#Cc1ccc(Oc2ccc(Nc3ncnc4cc[nH]c34)cc2Cl)cc1	34	30	12	0	3	28	8	0	7	0
O=C(CCO)NCCn1ccc2ncnc(Nc3ccc(Oc4cccc(C(F)(F)F)c4)c(Cl)c3)c21	0	0	0	0	0	1	0	0	0	0
CS(=O)(=O)CCNCc1ccc(-c2ccc3ncnc(Nc4ccc(OCc5ccccc5)c(Cl)c4)c3c2)o1.Cl [GW574783]	0	0	0	18	42	12	19	11	10	29
CC(C)(C)c1ccc(-n2cnc3c(N)ncnc32)cc1 [SKF-97263]	4	17	11	0	9	0	2	3	0	0
O=c1cc(N2CCOCC2)nc2n(Cc3cccc(Cl)c3)ccn12 [GSK2296823]	0	11	6	93.3	2	0	13	5	0	3
O=C(Nc1ccccc1F)NC1CCN(c2ccnc(Nc3ccc(F)cc3)n2)C1 (stereo not shown) [GSK1379722]	0	8	0	0	16	9	0	10	0	38
CNc1nccc(-c2c(-c3ccc(F)cc3)ncn2C2CCN(C)CC2)n1 [SB-222903]	15	0	0	0	16	0	0	0	0	0

Structure (SMILES)	%Inh (ULK2) [%]	%Inh (ULK3) [%]	%Inh (VEGFR2) [%]	%Inh (VPS34) [%]	%Inh (VRK2) [%]	%Inh (WEE1) [%]	%Inh (WEE2) [%]	%Inh (WNK1) [%]	%Inh (WNK2) [%]	%Inh (WNK3) [%]
Fc1ccc(-c2ncn(CCCNCc3ccccc3)c2-c2ccncc2)cc1	19	14	0	0	13	0	4	0	0	0
CCc1nc(-c2cccc(N(C)S(=O)(=O)c3ccccc3)c2)c(-c2ccnc(Nc3ccc(N4CCN(C(C)=O)CC4)nc3)n2)s1 [GSK1645895]	0	9	31	0	0	0	0	3	0	16
Cc1cccc(-c2nc(Nc3ccc4[nH]nnc4c3)c3ccccc3n2)n1 [GW867587]	0	0	0	0	20	0	0	0	0	0
CCc1nc(-c2cccc(C)c2)c(-c2ccnc(NC(=O)c3ccccc3)c2)s1	9	14	0	14	0	0	10	0	59	0
COc1ccc(-c2oc3ncnc(N)c3c2-c2ccc(OC)cc2)cc1 [SB-589132]	0	39	16	17	56	33	0	22	35	52
COC(=O)c1cccc(NC(=O)NCCNc2ccnc(Nc3ccc(F)cc3)n2)c1 [GSK1379883]	0	23	5	10	0	39	16	24	0	9
Nc1nc(-c2ccc3c(N)n[nH]c3c2)cc(N2CCCCC2)n1 [GSK2228768]	0	0	0	0	0	39	0	0	0	0
Nc1nc(-c2cccnc2)c(-c2ccnc3ccccc23)s1 [GW684083]	0	18	0	72	16	27	11	0	0	31
Cc1ccc(NC(=O)c2cccc(C#N)c2)cc1-c1ccc(C(=O)Nc2ccncc2)cc1 [GSK1398463]	0	15	11	0	0	0	0	17	6	18
CSc1ccc(NC2=C(c3ccccc3Cl)C(=O)NC2=O)cc1 [SB-342411]	0	0	0	1	0	2	0	0	3	17
Cc1ccc(O)cc1Nc1cc(C(F)(F)F)nc2ccc(-c3ccncc3)cc12 [GW630823]	0	0	0	0	0	0	30	0	0	0
Cn1cc(-c2ccc3c(c2)CCN3C(=O)Cc2cccc(C(F)(F)F)c2)c2c(N)ncnc21 [GSK2606414]	0	3	0	22	20	0	19	3	7	0
Cc1ccc(C)c(NC(=O)NCCNc2ccnc(Nc3ccc(F)cc3)n2)c1 [GSK1379878]	0	0	0	0	0	8	0	0	9	15
Oc1ccc2ncnc(Nc3ccc(OCc4ccccc4)cc3)c2c1 [GI262866]	0	4	0	0	0	0	0	0	0	0
Cl.O=S(=O)(c1cccc(F)c1)c1ccc(Nc2ncnc3cc(Br)sc23)cc1Cl [GSK306886]	0	8	3	0	0	20	9	4	9	0
Nc1nc(-c2ccc3c(N)n[nH]c3c2)cc(N2CCC[C@@H](C(=O)Nc3ccccc3)C2)n1.O=C(O)C(F)(F)F.O=C(O)C(F)(F)F [GSK2288359]	3	13	18	0	0	8	0	11	6	14
C[C@@H]1CCN(C(=O)CO)C[C@@H]1N(C)c1ncnc2[nH]ccc12	0	12	0	0	0	0	0	0	0	0
